U2OS ROS induce: raises reactive oxygen species in U2OS cancer cells. U2OS ROS induction, H2DCF-DA fluorescence. ROS induction (% of piperlongumine), % at 10 µM. actives 2% (n = 46,000); in the data active means ROS induction above about 79%, passing the limit was not always enough;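 further: 0% = DMSO vehicle median and 100% = reference compound median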
YB-1 expr inh: YB-1 expression inhibition; U2OS, qRT-PCR YB-1 vs CDIP delta delta Cp, 16 h; active compounds read high; zero = DMSO, each unit about twofold; delta delta Cp (YB-1 minus CDIP) (concentration not given with the values); actives 0.37% (n = 30,000); AID 434959;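 active means delta delta Cp rounded down to an integer at or above 3, about 3 SD of DMSO wells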;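 further: higher means less YB-1 transcript or more CDIP transcript relative to DMSO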
Starred values were filed as active, the others as inactive. An excerpt weighted towards active compounds, which were near 2.1% of everything screened.

What do the screens show for `Cc1ccc(-c2cn3c4ccccc4nc3n2CCN2CCOCC2)cc1`?
U2OS ROS induce: 36

How did COC(=O)C(CC#Cc1ccc2c(c1)[C@]1(C(=O)N2)[C@H](C(=O)NC[C@H](O)c2ccccc2)[C@H]2C(=O)O[C@H](c3ccccc3)[C@H](c3ccccc3)N2[C@@H]1c1ccc(OCCO)cc1)C(=O)OC do in these assays?
U2OS ROS induce: 23; YB-1 expr inh: -0.13

What do the screens show for `COc1ccc(S(=O)(=O)N(C)C[C@H]2Oc3c(NC(=O)c4nc5ccccc5s4)cccc3C(=O)N([C@@H](C)CO)C[C@H]2C)cc1`?
U2OS ROS induce: 13; YB-1 expr inh: 7.9*

How did COc1ccc(NC(=O)N(C)C[C@@H]2Oc3ncc(C#CCN(C)C)cc3C(=O)N([C@H](C)CO)C[C@@H]2C)cc1 do in these assays?
U2OS ROS induce: -6; YB-1 expr inh: 0.24

What do the screens show for `FC(F)(F)C1(C(F)(F)F)N=C(c2ccccc2)OC(N2CCCCC2)=N1`?
U2OS ROS induce: -24; YB-1 expr inh: -0.036

Results for CC(=O)OC[C@]12[C@H](OC(C)=O)[C@H](OC(C)=O)[C@@H]3[C@@H](OC(C)=O)[C@@]14O[C@@]3(C)COC(=O)c1cnccc1CC[C@H](C)C(=O)O[C@@]4(C)[C@@H](O)[C@H](O)[C@@H]2OC(C)=O ?
U2OS ROS induce: 32; YB-1 expr inh: -0.61

What do the screens show for `Cc1noc(C)c1S(=O)(=O)Nc1cccc2c1O[C@H](CN(C)S(=O)(=O)c1ccc(Cl)cc1)[C@H](C)CN([C@@H](C)CO)C2=O`?
U2OS ROS induce: 103*; YB-1 expr inh: -0.21

What do the screens show for `CCOC(=O)c1cnc2ccc(OCC)cc2c1N1CCN(c2ccccc2)CC1`?
U2OS ROS induce: 128*; YB-1 expr inh: 0.49

Results for Cc1cccc(N2C(=S)NC3c4cc(Cl)cc(Cl)c4OC2(C)C3C(=O)N(C)C)c1 (stereo unspecified) ?
U2OS ROS induce: 0

Results for O=C(NCCN1CCOCC1)C1CCC(Cn2c(=S)[nH]c3ccccc3c2=O)CC1 (stereo unspecified) ?
U2OS ROS induce: 2

How did CCOc1ccc(N=c2scc(-c3ccc(Cl)s3)n2C)cc1 do in these assays?
U2OS ROS induce: -7

How did Cc1ccc(S(=O)(=O)c2cn(Cc3cccc(Cl)c3)c3cc4c(cc3c2=O)OCO4)cc1 do in these assays?
U2OS ROS induce: 98*

What do the screens show for `COC(=O)COc1cccc(NC(=O)c2cc(OC)cc(OC)c2)c1`?
U2OS ROS induce: 108*

How did c1ccc(-n2ncc3c(N4CCc5ccccc54)ncnc32)cc1 do in these assays?
U2OS ROS induce: -4; YB-1 expr inh: 0.26

How did COC(=O)COc1cccc(NC(=O)c2ccc(Br)cc2)c1 do in these assays?
U2OS ROS induce: 20

How did CC(C)C(=O)Nc1cccc(Cl)c1 do in these assays?
U2OS ROS induce: -15

What do the screens show for `O=C(NCc1cccnc1)C(=O)Nc1cccc(Cl)c1Cl`?
U2OS ROS induce: -12

How did CCOC(=O)c1sc(SC)c2c1CC(c1ccc(OC)cc1)CC2=O (stereo unspecified) do in these assays?
U2OS ROS induce: 136*; YB-1 expr inh: -0.38

How did COCCOC(=O)N1C(=O)[C@@]2(c3cc(C#Cc4ccc(OC)cc4)ccc31)[C@H](C(=O)NC[C@H](O)c1ccccc1)[C@H]1C(=O)O[C@H](c3ccccc3)[C@H](c3ccccc3)N1[C@@H]2c1ccc(OCCO)cc1 do in these assays?
U2OS ROS induce: 13; YB-1 expr inh: 0.24

Results for Cc1ccc(Cl)cc1N(CC(=O)Nc1c(F)cccc1F)S(C)(=O)=O ?
U2OS ROS induce: 156*

Results for C[C@@H]1CN([C@@H](C)CO)C(=O)Cc2cc(NC(=O)Cc3ccccc3)ccc2O[C@@H]1CN(C)CC1CCCCC1 ?
U2OS ROS induce: 4; YB-1 expr inh: 0.021

Results for COCCOC(=O)N1C(=O)[C@@]2(c3ccccc31)[C@H](c1ccc(O)cc1)N1[C@H](c3ccccc3)[C@H](c3ccccc3)OC(=O)[C@H]1[C@@H]2C(=O)N1CCc2cc(OC)c(OC)cc2C1 ?
U2OS ROS induce: 11; YB-1 expr inh: -0.078

What do the screens show for `CCSC1=C(C#N)C(=O)NC(C(C)C)S1` (stereo unspecified)?
U2OS ROS induce: 8; YB-1 expr inh: -0.72

How did COc1ccc(C#Cc2cnc3c(c2)C(=O)N([C@H](C)CO)C[C@H](C)[C@H](CN(C)C(=O)Nc2c(C)noc2C)O3)cc1OC do in these assays?
U2OS ROS induce: 24; YB-1 expr inh: 0.091

What do the screens show for `COCCOC(=O)N1C(=O)[C@@]2(c3ccccc31)[C@H](c1ccccc1OCCO)N1[C@H](c3ccccc3)[C@H](c3ccccc3)OC(=O)[C@H]1[C@@H]2C(=O)N1CCCCCCC1`?
U2OS ROS induce: 103*; YB-1 expr inh: -0.31

Results for C[C@@H]1CN([C@H](C)CO)C(=O)Cc2cc(N(C)C)ccc2O[C@@H]1CN(C)Cc1ccc(Oc2ccccc2)cc1 ?
U2OS ROS induce: 14; YB-1 expr inh: -0.17

How did C=CCN1C(=O)[C@@]2(O[C@@H](CCO)[C@H]([Si](C)(C)c3ccc(OC)cc3)[C@H]2C)c2cc(NC(C)=O)ccc21 do in these assays?
U2OS ROS induce: 106*; YB-1 expr inh: -0.25

What do the screens show for `Cc1ccc2c(c1)c1nc3ccccc3nc1n2CC(=O)OCc1ccccc1`?
U2OS ROS induce: -3

How did Cc1ccc(-n2c(SCC(=O)C(C)(C)C)nnc2-c2ccncc2)cc1 do in these assays?
U2OS ROS induce: -6

Results for Cc1c(C(=O)Nc2ccccc2)cc(-c2ccccc2)n1-c1ccccc1 ?
U2OS ROS induce: -6

How did C[C@H](CO)N1C[C@H](C)[C@@H](CN(C)Cc2ccc(Oc3ccccc3)cc2)Oc2c(NC(=O)C3CC3)cccc2C1=O do in these assays?
U2OS ROS induce: 84*; YB-1 expr inh: -0.089

What do the screens show for `COc1ccccc1NC(=O)CSc1ncccn1`?
U2OS ROS induce: -1

Screening results from PubChem.
